# Measured values from PubChem BioAssay (NCATS).
# Where “and” joins values, the source holds several entries; their conditions need not be identical. Identical values can stand only once. Unmarked numbers belong to inactive results. Results filed as inconclusive are left out. Calls of active or inactive are those of the source. Unless noted, calls follow the shape of the dose curve; as a rule, active = well fitted curve in either direction with a large enough effect (not every such curve was filed as active); inconclusive = small, poorly fitted or top-dose-only effect, or another doubt; inactive = flat fitted curve, though single readings scatter.
# Assays:
# [1] = AP1 Signaling Pathway (AID 357); conditions: ME-180 AP-1-bla reporter, EGF-induced, beta-lactamase ratio, 5 h; at 7.69 µM (top of the series) unless noted; also: % is scaled to controls: 0 for no effect and ±100 for the full control effect
# Method in brief: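 AP-1-bla ME-180 cells with beta-lactamase reporter under AP-1 response element, stimulated with EC50 EGF; compounds titrated, 5 hours at 37 degrees Celsius. CCF4 read at 460/530 nm ratio; positive and negative modulators judged by AC50.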
# [2] = Stat Signaling Pathway (AID 446); conditions: ME-180 SIE beta-lactamase reporter, IL-6 stimulated, 5 h; at 7.69 µM (top of the series) unless noted;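 also: ME-180 cervical cancer cells given 40 pM IL-6 alongside compound; SIE-controlled beta-lactamase reporter measured as 460/530 nm FRET emission ratio; % is scaled to controls: 0 for no effect and ±100 for the full control effect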
# Method in brief: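 ME-180 SIE-bla cells; overnight plating; cpd + IL-6 40 pM, 5 h, 37 C; LiveBLAzer 2.5 h RT; 460/530 nm emission ratio. Normalized to 300 pM IL-6 and 125 nM JAK inhibitor controls.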
# [3] = target: Glucocorticoid receptor (Homo sapiens) (UniProt P04150); assay: GR-EFC Redistribution (AID 451; calls by dose curve; also: potency is read from the fitted curve at half-maximal effect); conditions: CHO-K1 GR-EFC translocation, beta-gal luminescence, 2 h
# Method in brief: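 CHO-K1 cells expressing nuclear EA and GR-ED fragments of b-gal; compounds titrated up to 46 uM final, 2 h at 37 C. GR nuclear translocation read as complemented b-gal luminescence after 1 h RT detection.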
# [4] = target: Mitogen-activated protein kinase 10 (Mus musculus) (UniProt Q61831); assay: JNK3 AlphaScreen Assay (AID 530);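 also: kinase came from lysate of stimulated human HepG2 cells; signal reports phosphorylation of biotinylated GST-cJun 1-79 at Ser73 with 10 µM ATP; % is scaled to controls: 0 for no effect and ±100 for the full control effect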
# Method in brief: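 Pre-activated (IL-1β/TNFα) JNK3 in HepG2 lysates phosphorylates biotin-GST-cJun(1-79), 10 uM ATP; anti-phospho-cJun(Ser73) AlphaScreen read at room temperature, pH 7.6 Tris buffer. Compounds pre-incubated 15 min as titrations.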
# Chain of Glucocorticoid receptor (Homo sapiens) (P04150 whole entry, looked up, the tested form may be a part): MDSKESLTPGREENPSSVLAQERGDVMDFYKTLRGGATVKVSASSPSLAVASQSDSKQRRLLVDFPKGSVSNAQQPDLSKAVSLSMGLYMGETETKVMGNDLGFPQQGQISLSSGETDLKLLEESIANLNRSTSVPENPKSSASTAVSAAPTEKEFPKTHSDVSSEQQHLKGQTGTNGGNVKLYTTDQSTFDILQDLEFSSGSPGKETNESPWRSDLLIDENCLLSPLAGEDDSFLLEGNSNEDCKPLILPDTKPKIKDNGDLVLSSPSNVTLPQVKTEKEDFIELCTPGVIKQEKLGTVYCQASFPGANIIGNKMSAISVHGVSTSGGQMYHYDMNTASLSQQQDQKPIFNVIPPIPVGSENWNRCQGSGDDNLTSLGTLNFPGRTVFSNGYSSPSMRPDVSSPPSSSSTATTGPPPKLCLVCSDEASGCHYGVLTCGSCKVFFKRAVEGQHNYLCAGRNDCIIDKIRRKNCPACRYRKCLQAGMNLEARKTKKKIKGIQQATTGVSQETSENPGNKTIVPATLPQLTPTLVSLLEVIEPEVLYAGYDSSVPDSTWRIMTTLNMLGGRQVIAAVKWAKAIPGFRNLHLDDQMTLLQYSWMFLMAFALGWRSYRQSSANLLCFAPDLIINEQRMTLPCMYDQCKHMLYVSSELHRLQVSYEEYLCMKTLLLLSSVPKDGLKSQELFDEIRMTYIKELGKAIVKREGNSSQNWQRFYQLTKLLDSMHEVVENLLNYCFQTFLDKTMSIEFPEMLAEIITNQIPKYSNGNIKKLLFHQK
SMILES,"activity change, negative = inhibition [1]","activity, negative = inhibition [2]",Potency [3],Potency [4],"activity change, negative = inhibition [4]"
COc1cc(C[C@H](C)N)c(OC)cc1I,8.22% [at 38 µM] and 4.79% [at 38 µM],-6.07% [at 38 µM],> 46 µM,inactive,
CCn1cnc2c(Nc3cccc(Cl)c3)nc(N[C@@H]3CCCC[C@H]3N)nc21,-111% [at 38 µM] (active),-30.2% [at 38 µM] (active),> 46 µM,inactive,
CC(C)[C@@]1(NC(=O)[C@H]2C[C@H]3c4cccc5[nH]cc(c45)C[C@@H]3N(C)C2)O[C@]2(O)[C@H]3CCCN3C(=O)[C@H](Cc3ccccc3)N2C1=O,-10% [at 38 µM],-34.2% [at 38 µM],> 46 µM,inactive,
Oc1ccc2c3c1O[C@@H]1c4[nH]c5c(c4C[C@@]4(O)[C@@H](C2)N(CC2CC2)CC[C@]314)C[C@]1(O)[C@@H]2Cc3ccc(O)c4c3[C@@]1(CCN2CC1CC1)[C@H]5O4,-1.65% [at 38 µM],-12.2% [at 38 µM],> 46 µM,,
CC(=O)OCC1=C(C(=O)[O-])N2C(=O)[C@@H](NC(=O)CCC[C@@H](N)C(=O)[O-])[C@@H]2SC1.[Zn+2],13.1% [at 38 µM],-13.9% [at 38 µM],> 46 µM,inactive,
CCN(CC)c1ncnc2c1ncn2[C@@H]1O[C@@H](COP(=O)(O)OP(=O)(O)C(Br)(Br)P(=O)(O)O)[C@H](O)[C@@H]1O,6.32% [at 38 µM],-1.38% [at 38 µM],> 46 µM,inactive,
COc1ccc2c(c1)[C@]13CCCC[C@@H]1[C@H](C2)NCC3,15.6% [at 38 µM],-11.2% [at 38 µM],> 46 µM,inactive,
Nc1ncnc2c1ncn2[C@@H]1O[C@@H](COP(=O)(O)CP(=O)(O)OP(=O)(O)O)[C@H](O)[C@@H]1O,-0.584% [at 38 µM],-9.36% [at 38 µM],> 46 µM,inactive,
C[N+]1(C)C2CC(OC(=O)C(CO)c3ccccc3)CC1[C@@H]1O[C@H]21 (some centres not stated),-8.85% [at 38 µM] and -6.94% [at 38 µM],5.12% [at 38 µM] and -2.5% [at 38 µM],> 46 µM,inactive,
C=CCN1CC[C@]23c4c5ccc(O)c4O[C@@H]2/C(=N/NC(=O)c2ccccc2)CC[C@@]3(O)[C@H]1C5,-2.73% [at 38 µM],-23.6% [at 38 µM],> 46 µM,inactive,
COc1cc([C@@H](O)CN)ccc1O,-3.13% [at 38 µM],3.87% [at 38 µM],> 46 µM,inactive,
COc1ccc2c3c1O[C@@H]1C(=O)CC[C@@]4(O)[C@@H](C2)N(CC2CC2)CC[C@]314,-5.48% [at 38 µM],4.82% [at 38 µM],> 46 µM,inactive,
C[C@]12CC[C@H](O)CC1=CC[C@@H]1[C@H]2CC[C@]2(C)C(=O)CC[C@H]12,1.1% [at 38 µM],3.87% [at 38 µM],> 46 µM,,
O=C(O)[C@H]1[C@H](C(=O)O)[C@H]2CC[C@@H]1O2,-9.16% [at 38 µM],-14.7% [at 38 µM],> 46 µM,inactive,
CC(C)N[C@@H](C)Cc1ccc(I)cc1,17.5% [at 38 µM],-4.05% [at 38 µM],> 46 µM,inactive,
C[C@@]12CC[C@H]3[C@@H](CCC4=C(O)C(=O)CC[C@]43C)[C@H]1CCC2=O,4.24% [at 38 µM],14.9% [at 38 µM],> 46 µM,inactive,
NC[C@H](O)c1cc(O)c(O)cc1F,-2.42% [at 38 µM],10.9% [at 38 µM],> 46 µM,,
O=C(Nc1cc[c]([Sb](=[O])([OH])[OH])cc1)c1ccccc1,-1.71%,-1.59%,> 9.22 µM,,-0.0598% [at 11.4 µM]
COC(=O)[C@H](N)CCCN=C(N)N[N+](=O)[O-],-2.03% [at 38 µM],3% [at 38 µM],> 46 µM,inactive,
N[C@H](Cc1ccc(N(CCCl)CCCl)cc1)C(=O)O,23.8% [at 38 µM],4.88% [at 38 µM],> 46 µM,inactive,
